Records with an inconclusive call do not appear. Activity calls are given as the source filed them. Rule for the calls, unless noted: active = hit-call score of the fitted dose curve at least 0.9, where 1 is the maximum; inactive = score below 0.9.
How the values were obtained:
[1] = APR_HepG2_CellCycleArrest_1hr: Apredica 1-hour HepG2 Assay for Cell Cycle Arrest (AID 2282666); settings: high-content imaging, actives raise or lower the signal
Outline: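 Cell cycle arrest scored from nuclear DNA content (Hoechst 33342) using high-content imaging of fixed HepG2 cells after 1 h treatment across 0.39–200 uM, in duplicate. Gain or loss fitted relative to 0.5% DMSO.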

[2] = ACEA_ER_80hr: ACEA Biosciences xCELLigence Real-Time Cell Analysis on Estrogen Receptor Agonism for Proliferation (AID 2282667; active = hit-call score of the fitted dose curve at least 0.9, where 1 is the maximum); settings: T47D proliferation, impedance (xCELLigence), 80 h
Outline: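 Real-time electrical impedance tracked growth of the human breast line T47D, with the 80 h post-dosing value used. Dosing spanned eight 1:4 steps down from a 100 uM final top concentration, run in duplicate.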

[3] = APR_HepG2_CellLoss_1hr: Apredica 1-hour HepG2 Assay for Cell Loss (AID 2282668); settings: high-content imaging;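 note: curves fitted both ways against DMSO so gain or loss of cells counts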
Outline: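 Cell number comes from high-content imaging of Hoechst-labelled nuclei in fixed HepG2 cells. Cells were exposed for 1 h to ten concentrations from 0.39 to 200 uM in 0.5% DMSO. Gain or loss was fitted against DMSO controls.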

[4] = APR_HepG2_NuclearSize_1hr: Apredica 1-hour HepG2 Assay for Nuclear Size (AID 2282670); settings: high-content imaging, actives raise or lower the signal
Outline: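 Nuclear size measured by high-content imaging of Hoechst 33342 nuclear stain after formaldehyde fixation; human HepG2 line exposed 1 hr to compounds at 0.39–200 uM in 0.5% DMSO, with bidirectional curve fitting relative to DMSO.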

[5] = APR_HepG2_MitoticArrest_1hr: Apredica 1-hour HepG2 Assay for Mitotic Arrest (AID 2282672); settings: high-content imaging, actives raise or lower the signal
Outline: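 Ten-point concentration series (0.39 to 200 uM, duplicates, 0.5% v/v DMSO) applied to human HepG2 liver cells for 1 hr. High-content imaging of phospho-histone H3 and Hoechst-stained nuclei after fixation and permeabilization; DMSO-normalised bidirectional fit.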

[6] = APR_HepG2_P-H2AX_1hr: Apredica 1-hour HepG2 Assay for H2AX Phosphorylation (AID 2282673); settings: high-content imaging, actives raise or lower the signal
Outline: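 Phospho-H2A.x immunofluorescence (1:200, FITC secondary) plus Hoechst nuclear stain, quantified by high-content imaging in HepG2 after 1 hr compound exposure. Ten concentrations, 0.39 to 200 uM, in duplicate with 0.5% DMSO; fit both directions against DMSO.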

[7] = APR_HepG2_MitoMass_1hr: Apredica 1-hour HepG2 Assay for Mitochondrial Mass (AID 2282674); settings: high-content imaging, actives raise or lower the signal
Outline: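 Mitochondrial mass is taken from MitoTracker Red CMXRos (250 nM, 30 min, pre-fixation) fluorescence imaged at 20x in HepG2 cells. Exposure lasted 1 hr across ten concentrations, 0.39 to 200 uM, 0.5% DMSO; DMSO baseline, bidirectional fitting.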

[8] = APR_HepG2_CellCycleArrest_24hr: Apredica 24-hour HepG2 Assay for Cell Cycle Arrest (AID 2282905); settings: imaging, actives raise or lower the signal;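 note: cell cycle arrest scored as ratio of 2N to 4N nuclear DNA content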
Outline: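 After 24 h exposure at 0.39–200 uM in 0.5% DMSO, fixed cells received Hoechst 33342 staining. Imaging quantified per-nucleus DNA content; gain or loss fitted against DMSO controls.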

[9] = APR_HepG2_StressKinase_1hr: Apredica 1-hour HepG2 Assay for Stress Kinase (AID 2282906); settings: HepG2 stress kinase (phospho-c-Jun) imaging, actives raise or lower the signal
Outline: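 High-content imaging of phospho-c-Jun immunostaining (with Hoechst nuclear identification) after a 1 h exposure of HepG2 cells to 10 concentrations from 0.39 to 200 uM, final DMSO 0.5%. Fitted bidirectionally against DMSO.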

[10] = APR_HepG2_NuclearSize_24hr: Apredica 24-hour HepG2 Assay for Nuclear Size (AID 2282907); settings: high-content imaging, actives raise or lower the signal
Outline: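 Nuclear size from Hoechst 33342-stained, formaldehyde-fixed HepG2 nuclei imaged by high-content microscopy, after 24 h dosing at ten concentrations from 0.39 to 200 uM in 0.5% DMSO; gain or loss relative to DMSO baseline.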

[11] = APR_HepG2_CellLoss_24hr: Apredica 24-hour HepG2 Assay for Cell Loss (AID 2282908); settings: high-content imaging;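 for AC50: fit in both directions so a hit may be cell loss or gain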
Outline: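 Nuclei stained with Hoechst 33342 after formaldehyde fixation (3.7%) were imaged at 20x to count cells. Exposure lasted 24 hr, at ten concentrations from 0.39 to 200 uM in duplicate, with 0.5% v/v DMSO. Fit bidirectional, relative to DMSO.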

[12] = APR_HepG2_MicrotubuleCSK_24hr: Apredica 24-hour HepG2 Assay for Microtubule CSK Stabilty (AID 2282909); settings: HepG2 microtubule cytoskeleton imaging, actives raise or lower the signal
Outline: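 Fixed HepG2 cells were stained for alpha-tubulin and imaged after 24 hr exposure to ten concentrations spanning 0.39–200 uM in 0.5% DMSO. Signal change was fitted in both directions relative to DMSO; taxol was the positive control.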

[13] = APR_HepG2_MitoticArrest_24hr: Apredica 24-hour HepG2 Assay for Mitotic Arrest (AID 2282910); settings: high-content imaging, actives raise or lower the signal
Outline: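 High-content imaging of fixed HepG2 cells labeled with Hoechst 33342 and anti-phospho-histone H3, after 24 h treatment. Ten concentrations 0.39 to 200 uM in duplicate, final DMSO 0.5%; changes fitted both directions relative to DMSO.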

[14] = APR_HepG2_MitoMembPot_24hr: Apredica 24-hour HepG2 Assay for Mitochondrial Membrane Potential (AID 2282911); settings: imaging, actives raise or lower the signal
Outline: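 Cells are dosed for 24 hr across 0.39 to 200 uM with solvent held at 0.5% DMSO. They are then stained with 250 nM MitoTracker Red CMXRos for 30 min, fixed in 3.7% formaldehyde and imaged.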

[15] = APR_HepG2_MitoMass_24hr: Apredica 24-hour HepG2 Assay for Mitochondrial Mass (AID 2282912); settings: high-content imaging, actives raise or lower the signal
Outline: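 Endpoint is MitoTracker Red CMXRos (250 nM, 30 min, pre-fixation) intensity from 20x high-content imaging, nuclei located by Hoechst. Human HepG2 cells received ten concentrations from 0.39 to 200 uM in 0.5% DMSO for 24 hr, duplicate wells. Bidirectional fit relative to DMSO.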

[16] = APR_HepG2_CellCycleArrest_72hr: Apredica 72-hour HepG2 Assay for Cell Cycle Arrest (AID 2282914); settings: high-content imaging, actives raise or lower the signal
Outline: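 Read-out is Hoechst-stained nuclear DNA content measured by automated fluorescence imaging (20x, six images per well), fitted in both directions relative to DMSO. Human HepG2 liver cells received 0.39–200 uM compound for 72 hr at 0.5% v/v DMSO.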

[17] = APR_HepG2_p53Act_1hr: Apredica 1-hour HepG2 Assay for p53 Activation (AID 2282671); settings: high-content imaging, actives raise or lower the signal
Outline: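 After 1 h exposure (0.39–200 uM, 0.5% DMSO final, duplicates), fixed HepG2 cells were labelled with anti-p53 antibody plus Hoechst nuclear stain. Fluorescence quantified by automated 20x imaging; changes fitted in both directions against DMSO.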

[18] = APR_HepG2_MitoMembPot_1hr: Apredica 1-hour HepG2 Assay for Mitochondrial Membrane Potential (AID 2282675); settings: imaging, actives raise or lower the signal
Outline: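 Mitochondrial membrane potential read as MitoTracker Red CMXRos intensity by automated imaging of fixed HepG2 cells. Dye at 250 nM for 30 min pre-fixation; compounds 0.39 to 200 uM for 1 hour, duplicate wells, 0.5% DMSO.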

[19] = APR_HepG2_p53Act_24hr: Apredica 24-hour HepG2 Assay for p53 Activation (AID 2282913); settings: high-content imaging, actives raise or lower the signal;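 note: p53 protein immunofluorescence averaged per cell in HepG2 with Hoechst nuclei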
Outline: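 Human HepG2 liver cells; 24 hr cpd treatment, 0.39–200 uM, 0.5% DMSO final. Fixed in 3.7% formaldehyde, permeabilized with 0.5% Triton X-100, stained with anti-p53/Cy5 plus Hoechst 33342. Six images per well at 20x; gain or loss vs DMSO.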

Measured: AC50

CCNC(=O)NC(=O)C(C#N)=NOC
active: [1] 0.0391 µM
inactive: [2] | [3] | [4] | [5] | [6] | [7] | [8] | [9] | [10] | [11] | [12] | [13] | [14] | [15] | [16]

Nc1c(Cl)c(Cl)nc(C(=O)O)c1Cl
inactive: [1] | [2] | [3] | [17] | [5] | [6] | [7] | [18] | [8] | [11] | [13] | [14] | [15] | [19] | [16]

CC(C)N1C(=O)N(c2ccccc2)CSC1=NC(C)(C)C
active: [18] 114 µM | [8] 97.8 µM | [11] 115 µM | [13] 114 µM
inactive: [1] | [2] | [3] | [17] | [6] | [7] | [10] | [14] | [15] | [19] | [16]

Nc1c(Cl)c(F)nc(OCC(=O)O)c1Cl
inactive: [1] | [2] | [3] | [4] | [17] | [6] | [7] | [8] | [11] | [13] | [14] | [15] | [19] | [16]

Nc1cnn(-c2ccccc2)c(=O)c1Cl
inactive: [1] | [2] | [3] | [4] | [17] | [6] | [7] | [8] | [9] | [11] | [12] | [13] | [14] | [15] | [19] | [16]

CC(C)(C)C(=O)C(Oc1ccc(Cl)cc1)n1cncn1 (stereo unspecified)
active: [2] 22.5 µM | [16] 82.2 µM
inactive: [1] | [3] | [17] | [6] | [7] | [18] | [8] | [9] | [11] | [13] | [14] | [15] | [19]

CCOc1nc(F)cc2nc(S(=O)(=O)Nc3c(Cl)cccc3Cl)nn12
inactive: [1] | [2] | [3] | [17] | [6] | [7] | [18] | [8] | [9] | [11] | [13] | [14] | [15] | [19] | [16]
